For orientation: viability means a read-out of living cells in per cent, often relative to untreated cells.

Assay [1] can be described thus: growth inhibition of DIPG cells – cell-based, MIPE4.0 library, CellTiter-Glo luminescence, qHTS (AID 1347066; cut-off not given, nearly all actives have AC50 up to about 30 µM;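 also: cells exposed to compound for 48 hours before readout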). The settings on record: SU-DIPG-VI viability, CellTiter-Glo ATP luminescence. A general note: In ATP-based viability assays light output follows the ATP content of the culture.
Assay [2] can be described thus: JHH-DIPG-1 glioma cell viability, MIPE5.0 library, CellTiter-Glo luminescence, qHTS (AID 1347067; cut-off not given, nearly all actives have AC50 up to about 26 µM;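 also: cells exposed to compound for 48 hours before readout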). The settings on record: JHH-DIPG-1 glioma viability, CellTiter-Glo ATP luminescence.
Assay [3] can be described thus: growth inhibition of DIPG cells – cell-based, MIPE5.0 library, qHTS (AID 1347068; cut-off not given, nearly all actives have IC50 up to about 30 µM). The settings on record: SU-DIPG-XXV viability. For orientation: In qHTS, concentration-response curves come from the screen itself.
Assay [4] can be described thus: compounds altering HSF1 focus formation in cells – imaging, Selleck Cancer Library (AID 1347162; in the data active = plate-normalised HSF1 focus index below about 0.46). The settings on record: human cells, HSF1 nuclear foci imaging, at 10 µM; SSMD: measured here: HSF1 foci SSMD mean; cell count: measured here: cell number; plate-normalised HSF1 focus index: stronger effect = lower value.
Assay [5] is described as follows: drug combination growth inhibition, ovarian cancer – cell-based, oncology-focused library, rucaparib conditional, profiling panel (AID 1508598). The note with it: patient-derived ovarian cancer cells, CellTiter-Glo viability, 144 h, stronger effect = lower value.
Assay [6] is described as follows: viability loss with induced miR-34 in A549 – imaging, A549 dox-inducible miR-34, nuclei and caspase counts, primary screen (AID 1347080;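 active = compounds whose cell count with miR-34 switched on is under 0.7 times the count with it off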). The note with it: A549 miR-34 inducible, Hoechst nuclei count, 48 h.
A short description of assay [7]: MELAS cybrid and Rieske KO viability enhancers – cell-based, MELAS cybrids, Rieske KO mouse fibroblasts, CellTiter-Glo, primary screen (AID 1508586;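 active = mean z-score across replicates of 1.96 or higher in either the MELAS or the Rieske mutant cell line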;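 also: z relative to plate mean and SD of compound and empty wells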). The settings on record: low glucose.
A short description of assay [8]: blockers of cellular phospholipid synthesis – cell-based, LOPAC library, screen 4, primary screen (AID 1347384; call rule not given here). The settings on record: animal cells, phospholipid biosynthesis inhibition screen; at 10 µM.
The nature of assay [9]: chitosan synthesis blockers in C. neoformans – flow cytometry, Cibacron Brilliant Red staining (AID 1347148; call rule not given here;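 also: compound exposure lasted three days at 37 degrees C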). The settings on record: Cryptococcus neoformans chitosan, stronger effect = lower value; at 10 µM unless noted.
The mark [10] stands for this setting: stronger effect = lower value, cell number ratio, induced over uninduced.
The mark [11] stands for this setting: measured here: relative caspase fold change +Dox/-Dox.
The mark [12] stands for this setting: measured here: total cells with miR-34 induction, stronger effect = lower value.
Where [13] appears, read: measured here: total cells without miR-34 induction.
[14] abbreviates: MELAS cybrid survival, CellTiter-Glo 48 h, stronger effect = higher value.
Where [15] appears, read: Rieske KO mouse fibroblast survival, CellTiter-Glo 72 h.

Values joined by “and” are separate entries in the source; they are usually repeats but may differ in a detail not shown here. Equal entries are not always repeated. Inconclusive results are not listed. Active and inactive are the calls of the source.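 The calls were made as follows, unless noted: active = normalized viability below 100% at a tested concentration; inactive = the rest.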

Take `CCC(C)n1ncn(-c2ccc(N3CCN(c4ccc(OC[C@H]5CO[C@](Cn6cncn6)(c6ccc(Cl)cc6Cl)O5)cc4)CC3)cc2)c1=O` (stereo partly drawn): the call in [1], in [2] and in assay [3] was inactive. Besides, in [4], the SSMD amounted to 2.18. This compound returned a cell count in assay [4] of 6750. In addition, the plate-normalised HSF1 focus index in [4] was 1.11 (inactive). Further, the viability is 118% (inactive) in [5] (at 0.000305 µM, OCI-C5x cells, with rucaparib 10 µM, 100% = cells with rucaparib alone); 110% (inactive) in assay [5] (at 0.000305 µM, OCI-C5x cells, without rucaparib); 90.3% (active) in assay [5] (at 0.000305 µM, OCI-P5x cells, with rucaparib 20 µM, 100% = cells with rucaparib alone); 83% (active) in assay [5] (at 0.000305 µM, OCI-P5x cells, without rucaparib); 118% (inactive) in assay [5] (at 0.00122 µM, OCI-C5x cells, with rucaparib 10 µM, 100% = cells with rucaparib alone); 100% (inactive) in assay [5] (at 0.00122 µM, OCI-C5x cells, without rucaparib). Moreover, the viability in assay [5] (at 0.00122 µM, OCI-P5x cells, with rucaparib 20 µM, 100% = cells with rucaparib alone) is 93.4% (active); in assay [5] (at 0.00122 µM, OCI-P5x cells, without rucaparib) it was 81.8% (active); in assay [5] (at 0.00488 µM, OCI-C5x cells, with rucaparib 10 µM, 100% = cells with rucaparib alone), 122% (inactive); in [5] (at 0.00488 µM, OCI-C5x cells, without rucaparib), 105% (inactive); in assay [5] (at 0.00488 µM, OCI-P5x cells, with rucaparib 20 µM, 100% = cells with rucaparib alone) it was 95.6% (active); in assay [5] (at 0.00488 µM, OCI-P5x cells, without rucaparib), 90.8% (active). The viability in [5] (at 0.0195 µM, OCI-C5x cells, with rucaparib 10 µM, 100% = cells with rucaparib alone) is 127% (inactive); in [5] (at 0.0195 µM, OCI-C5x cells, without rucaparib), 116% (inactive); in assay [5] (at 0.0195 µM, OCI-P5x cells, with rucaparib 20 µM, 100% = cells with rucaparib alone), 96.2% (active); in [5] (at 0.0195 µM, OCI-P5x cells, without rucaparib) it was 89.4% (active); in assay [5] (at 0.0781 µM, OCI-C5x cells, with rucaparib 10 µM, 100% = cells with rucaparib alone) it was 126% (inactive); in [5] (at 0.0781 µM, OCI-C5x cells, without rucaparib), 119% (inactive). Further, the viability is 96.6% (active) in assay [5] (at 0.0781 µM, OCI-P5x cells, with rucaparib 20 µM, 100% = cells with rucaparib alone); 95.1% (active) in assay [5] (at 0.0781 µM, OCI-P5x cells, without rucaparib); 131% (inactive) in assay [5] (at 0.313 µM, OCI-C5x cells, with rucaparib 10 µM, 100% = cells with rucaparib alone); 118% (inactive) in [5] (at 0.313 µM, OCI-C5x cells, without rucaparib); 98.6% (active) in assay [5] (at 0.313 µM, OCI-P5x cells, with rucaparib 20 µM, 100% = cells with rucaparib alone); 95.8% (active) in [5] (at 0.313 µM, OCI-P5x cells, without rucaparib). Besides, the viability in assay [5] (at 1.25 µM, OCI-C5x cells, with rucaparib 10 µM, 100% = cells with rucaparib alone) is 131% (inactive); in assay [5] (at 1.25 µM, OCI-C5x cells, without rucaparib) it was 126% (inactive); in assay [5] (at 1.25 µM, OCI-P5x cells, with rucaparib 20 µM, 100% = cells with rucaparib alone), 93.3% (active); in assay [5] (at 1.25 µM, OCI-P5x cells, without rucaparib) it was 94.8% (active); in assay [5] (at 5 µM, OCI-C5x cells, with rucaparib 10 µM, 100% = cells with rucaparib alone), 135% (inactive); in assay [5] (at 5 µM, OCI-C5x cells, without rucaparib), 123% (inactive). The viability in assay [5] (at 5 µM, OCI-P5x cells, with rucaparib 20 µM, 100% = cells with rucaparib alone) is 92.7% (active); in assay [5] (at 5 µM, OCI-P5x cells, without rucaparib), 94.9% (active).

Regarding `COc1ccc2c(c1)c(CC(=O)OCC(=O)O)c(C)n2C(=O)c1ccc(Cl)cc1`, the compound was classed as inactive in [1]. Also, the fold change in assay [6] (setting [10]) was 0.914 (inactive) and 0.85 (inactive) and 0.854 (inactive); in [6] (setting [11]), 1.04 and 0.882 and 1.4. Also, the cell count in [6] (setting [12]) was 8990 and 8100 and 8980; in assay [6] (setting [13]), 9840 and 9530 and 10500. Besides, the z-score was -0.366 (inactive) and 0.477 (inactive) and -0.419 (inactive) in assay [7] (setting [14]); 0.51 and 0.248 and -0.275 in assay [7] (setting [15]).

With `CN(C)CCC=C1c2ccccc2C=Cc2ccccc21`, the result in assay [1], in [3] and in assay [8] was inactive. The z-score was -1.05 (inactive) and 0.34 (inactive) in assay [7] (setting [14]); -0.783 and 0.18 in assay [7] (setting [15]).

Consider `O=C(O)c1cccnc1Nc1cccc(C(F)(F)F)c1`, for which the result in assay [1] and in assay [8] was inactive. Also, the fold fluorescence in assay [9] was 3.63 [at 177.2 µM] (inactive). In addition, the z-score was -0.334 (inactive) and -0.267 (inactive) and 0.0798 (inactive) in assay [7] (setting [14]); -0.307 and -0.187 and -0.378 in assay [7] (setting [15]).

`COc1cc(NS(=O)(=O)c2ccc(N)cc2)nc(OC)n1`: the call in [1] was inactive. For the same compound, the fold change in assay [6] (setting [10]) is 0.911 (inactive) and 0.916 (inactive) and 0.961 (inactive). Further, the z-score in [7] (setting [14]) was -0.175 (inactive) and 0.0464 (inactive) and -0.547 (inactive); in assay [7] (setting [15]), 0.68 and -0.334 and -1.37.

Consider `O=C(N[C@H](CO)[C@H](O)c1ccc([N+](=O)[O-])cc1)C(Cl)Cl`, for which the compound was classed as inactive in [1]. The fold change in assay [6] (setting [10]) is 0.94 (inactive) and 0.855 (inactive); in [6] (setting [11]), 1.13 and 1.29. In addition, the cell count in assay [6] (setting [12]) was 8280 and 6420; in assay [6] (setting [13]) it was 8810 and 7510. Further, the z-score is -0.509 (inactive) and 0.536 in [7] (setting [14]); -3.37 and 2.44 in assay [7] (setting [15]).

For `Cc1onc(-c2ccccc2)c1C(=O)N[C@@H]1C(=O)N2[C@@H]1SC(C)(C)[C@@H]2C(=O)O`, the call in assay [1] was inactive. Also, the results for the fold change in [6] (setting [10]) and in [6] (setting [11]) were 0.877 (inactive) and 6.72, respectively. Further, the cell count in assay [6] (setting [12]) was found to be 9940; in [6] (setting [13]), 11300. In addition, the z-score in assay [7] (setting [14]) was 0.677 (inactive) and 0.0608 (inactive); in [7] (setting [15]), -0.0856 and 0.018.

Take `Cc1ccnc2c1NC(=O)c1cccnc1N2C1CC1`: in [1], the compound was classed as inactive. For the same compound, the fold change was 0.867 (inactive) and 0.916 (inactive) and 0.818 (inactive) in assay [6] (setting [10]); 1 and 1.53 and 1.78 in [6] (setting [11]). Besides, the cell count was 8040 and 8950 and 7970 in assay [6] (setting [12]); 9270 and 9770 and 9750 in assay [6] (setting [13]). For the same compound, the z-score in [7] (setting [14]) is -0.331 (inactive) and -0.443 (inactive); in assay [7] (setting [15]), 0.346 and -0.451.

Consider `CS(=O)(=O)c1ccc([C@@H](O)[C@@H](CO)NC(=O)C(Cl)Cl)cc1`, for which the compound was classed as inactive in [1]. Also, the fold change is 0.9 (inactive) and 0.984 (inactive) in assay [6] (setting [10]); 1.05 and 2.01 in assay [6] (setting [11]). Further, the cell count in assay [6] (setting [12]) was 7540 and 11000; in assay [6] (setting [13]) it was 8380 and 11100. Moreover, the z-score was 0.78 (inactive) in assay [7] (setting [14]) and -3.27 in assay [7] (setting [15]).

Consider `OC[C@H]1O[C@@H](Oc2ccc(O)cc2)[C@H](O)[C@@H](O)[C@@H]1O`, for which the compound was classed as inactive in assay [1]. Also, the fold change in assay [6] (setting [10]) is 0.914 (inactive); in assay [6] (setting [11]) it was 0.569. Moreover, the cell count in assay [6] (setting [12]) turned out to be 9130; in [6] (setting [13]), 9990. Further, the z-score in assay [7] (setting [14]) is 0.856 (inactive); in [7] (setting [15]), 0.44.

For `CN1[C@@H]2CC[C@H]1CC(OC(=O)c1c[nH]c3ccccc13)C2` (stereo partly drawn), the outcome in assay [1] was inactive. For the same compound, the fold change was 0.918 (inactive) and 0.888 (inactive) in assay [6] (setting [10]); 1.65 and 1.61 in [6] (setting [11]). In addition, the cell count in assay [6] (setting [12]) is 8920 and 10100; in assay [6] (setting [13]), 9710 and 11400. For the same compound, the z-score in [7] (setting [14]) was 0.412 (inactive); in assay [7] (setting [15]), 0.0805.

Turning to `Nc1nc(N)nc(-c2cc(Cl)ccc2Cl)n1`, the outcome in assay [1], in assay [2] and in assay [3] was inactive. The z-score in assay [7] (setting [14]) was -0.19 (inactive) and -0.868 (inactive) and 0.283 (inactive); in assay [7] (setting [15]) it was 0.166 and -0.512 and 0.352.

With `COC(=O)Nc1nc2ccc(S(=O)c3ccccc3)cc2[nH]1` (stereo not drawn), the result in assay [1] was inactive. Besides, the fold change in [6] (setting [10]) is 1 (inactive) and 0.95 (inactive) and 1.02 (inactive); in assay [6] (setting [11]) it was 0.565 and 3.46 and 0.832. In addition, the cell count in assay [6] (setting [12]) is 5070 and 6690 and 5080; in assay [6] (setting [13]), 5050 and 7040 and 4970. In addition, the z-score in assay [7] (setting [14]) was -0.274 (inactive) and -0.559 (inactive) and -0.178 (inactive); in assay [7] (setting [15]), 0.754 and 0.142 and 0.645.

Source of the values: PubChem BioAssay.
